Here are results for 14 compounds from PubChem BioAssay (NCI).

Structures are written as SMILES. Values joined by “and” are separate entries in the source; they are usually repeats but may differ in a detail not shown here. Equal entries are not always repeated. Compounds without any hit were thinned out: in the full panel of roughly 83,000, 20% have a hit.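 Plates (96-well) were seeded with cells, treated with compound at one concentration, and incubated for 48 hours before percent growth was determined.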 Active and inactive are the calls of the source. The calls were made as follows: active = growth percent below 10; inactive = the rest.

The test concerns HL-60(TB) leukemia. As to the kind of experiment: NCI-60 one-dose screen, 48 h (100 = growth as untreated, 0 = no growth, -100 = all killed). The note with it: 10 µM unless noted.

As to `Cn1cc(-c2csc(-c3cn(CCNC(=O)OC(C)(C)C)c4ccccc34)n2)c2cccnc21`, the growth was 45.9% (inactive).

On to `Cn1c(=O)c2[nH]c(CCCCC(=O)O)nc2n(C)c1=O`, for which the growth was 60.6% (inactive). The same measure for `COC(=O)c1ccc(CSc2nnc(-c3c(C)nc4ccc(C)cn34)o2)cc1`: 97.5% (inactive); for `COc1ccc(C(=O)NC(=O)Nc2cc3c(cc2F)/C(=C/c2[nH]c(C)c(CCC(=O)O)c2C)C(=O)N3)c(F)c1`: 20.9% (inactive); for `Cc1cccc(NC2=C(C#N)C(=O)NC3(CCCC3)S2)c1`: 89.7% (inactive).

For `Nc1ccccc1NC(=O)CCCCC(=O)Nc1ccc2c(c1)/C(=C/c1ccc[nH]1)C(=O)N2`, the growth was 89.6% (inactive). On to `Cc1nnc(NC(=O)c2nc(S(=O)(=O)Cc3ccc(F)cc3)ncc2Cl)s1`, for which the growth was -30.5% (active). For `c1ccc(CNCCN(CCNCc2ccccn2)Cc2ccc3ccccc3c2)nc1`, the growth is -34.5% (active). The same measure for `O=C(O)CN(CCN(CC(=O)O)CC(=O)O)CCN(CC(=O)O)CC(=O)O`: -51.1% (active) and 109% (inactive) and 94.7% (inactive); for `COc1cc(C(=O)/C=C/c2c[nH]c3ccccc23)cc(OC)c1OC`: -12% (active); for `N#Cc1c(-c2ccccc2)cc(-c2ccccc2)n(CCCCCC(=O)Nc2ccccc2N)c1=O`: 2.68% (active). In the case of `CS(=O)(=O)C1=CN(CCO)C(=O)N2CCCN=C12`, the growth was 109% (inactive).

For the compound `N=C(N)c1ccc(-c2ccc(-c3ccccc3)o2)nc1`, the growth was 54.1% (inactive). Take `O=C(O)c1ccc[n+](CC(=O)N2CCN(c3cc4c(cc3F)c(=O)c(C(=O)O)cn4C3CC3)CC2)c1`: the growth is 97.6% (inactive).
